From the supplement of paper PMC12067926

Key:
Assay in all cases: relative growth (AUC of 72 h growth curve relative to DMSO control, dAUC) (ratio); higher = more growth (less inhibition), active = hit call of the paper
Details in all cases: 20 µM;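 active = growth AUC significantly below the DMSO wells by Dunnett test; inactive = the rest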
Community 7 = system: Community 7
How it was run: (§1)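 For relative growth (dAUC), the spline-integrated area under the growth curve was divided by the mean of the DMSO controls. Results were averaged over three biological replicates. Each replicate used a 1:100 dilution, into 96-well plates holding each chemical at 20 µM (1% DMSO), of isolates from Icelandic stream sediments and Silwood Park soil or whole sediment communities that had been grown to carrying capacity in Luria–Bertani medium. Plates were shaken briefly before each hourly A600 reading over 72 h.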

Community 8 = system: Community 8
How it was run: as §1

Community 9 = system: Community 9
How it was run: as §1

[1] = system: Flavobacterium 1 (Flavobacterium glaciei)
How it was run: as §1

[2] = system: Flavobacterium 2 (Flavobacterium succinicans)
How it was run: as §1

[3] = system: Hymenobacter 1 (Hymenobacter glaciei)
How it was run: as §1

[4] = system: Microbacterium 1 (Microbacterium arborescens)
How it was run: as §1

[5] = system: Neobacillus 1 (Neobacillus soli)
How it was run: as §1

[6] = system: Oryzobacter 1 (Oryzobacter terrae)
How it was run: as §1

[7] = system: Paenibacillus 1 (Paenibacillus castaneae)
How it was run: as §1

[8] = system: Prolinoborus 1 (Prolinoborus fasciculus)
How it was run: as §1

[9] = system: Pseudomonas 1 (Pseudomonas baetica)
How it was run: as §1

[10] = system: Pseudomonas 2 (Pseudomonas vancouverensis)
How it was run: as §1

[11] = system: Pseudomonas 3 (Pseudomonas mandelii)
How it was run: as §1

[12] = system: Pseudomonas 4 (Pseudomonas peli)
How it was run: as §1

[13] = system: Pseudomonas 5 (Pseudomonas baetica)
How it was run: as §1

[14] = system: Pseudomonas 6 (Pseudomonas sp.)
How it was run: as §1

[15] = system: Rhizobium 1 (Rhizobium herbae)
How it was run: as §1

[16] = system: Serratia 1 (Serratia sp. 2015-2462-01)
How it was run: as §1

[17] = system: Sphingomonas 2 (Sphingomonas sp.)
How it was run: as §1

Measured: relative growth

CC1(C)[C@H](C(=O)O[C@H](C#N)c2cccc(Oc3ccccc3)c2)[C@@H]1C=C(Br)Br
inactive: Community 7 1.07 | Community 8 1.06 | Community 9 1.05 | [1] 1.08 | [2] 1.02 | [3] 1.06 | [4] 1.03 | [5] 1.1 | [6] 1.08 | [7] 0.958 | [8] 1.01 | [9] 1.04 | [10] 1.03 | [11] 1.03 | [12] 1.01 | [13] 1.06 | [14] 1.14 | [15] 1.23 | [16] 1 | [17] 1.12

CCN(CC)c1nc(C)cc(OP(=S)(OC)OC)n1
inactive: Community 7 0.988 | Community 8 1.04 | Community 9 1.04 | [1] 1.05 | [2] 0.995 | [3] 1 | [4] 1.03 | [5] 1.03 | [6] 1.06 | [7] 1.02 | [8] 1.01 | [9] 1 | [10] 1 | [11] 1 | [12] 0.979 | [13] 0.988 | [14] 1.03 | [15] 1.05 | [16] 0.994 | [17] 0.839

CO/C=C(/C(=O)OC)c1ccccc1COc1cccc(C(F)(F)F)n1
inactive: Community 7 1.04 | Community 8 1 | Community 9 0.987 | [1] 0.911 | [2] 0.962 | [3] 1.06 | [4] 0.997 | [5] 1.01 | [6] 0.944 | [7] 1.01 | [8] 0.929 | [9] 1.02 | [10] 0.958 | [11] 0.991 | [12] 0.97 | [13] 1.05 | [14] 1.11 | [15] 0.96 | [16] 0.966 | [17] 1

CC(C)N1C(=O)N(c2ccccc2)CS/C1=N\C(C)(C)C
inactive: Community 7 1.09 | Community 8 1.08 | Community 9 1.03 | [1] 0.891 | [2] 0.947 | [3] 1.06 | [4] 1.07 | [5] 0.906 | [6] 0.973 | [7] 1 | [8] 0.883 | [9] 1.05 | [10] 0.977 | [11] 1.02 | [12] 0.937 | [13] 1.03 | [14] 1.07 | [15] 0.931 | [16] 0.962 | [17] 1.05

CNC(=O)/C=C(\C)OP(=O)(OC)OC
inactive: Community 7 1.14 | Community 8 0.954 | Community 9 0.956 | [1] 0.897 | [2] 0.954 | [3] 0.933 | [4] 0.986 | [5] 0.937 | [6] 1.11 | [7] 0.944 | [8] 0.971 | [9] 1.05 | [10] 0.988 | [11] 1.03 | [12] 0.964 | [13] 0.96 | [14] 0.989 | [15] 1.09 | [16] 0.937 | [17] 0.926

CNC(=O)c1cc(C#N)cc(C)c1NC(=O)c1cc(Br)nn1-c1ncccc1Cl
inactive: Community 7 1.05 | Community 8 0.986 | Community 9 1.02 | [1] 1.02 | [2] 0.975 | [3] 0.978 | [4] 0.993 | [5] 0.957 | [6] 1.06 | [7] 0.915 | [8] 0.944 | [9] 0.962 | [10] 0.986 | [11] 1.01 | [12] 0.976 | [13] 1.06 | [14] 1.06 | [15] 0.961 | [16] 0.982 | [17] 1.05

ClC1C(Cl)C(Cl)C(Cl)C(Cl)C1Cl (stereo not given)
inactive: Community 7 1.03 | Community 8 0.993 | Community 9 0.963 | [1] 0.862 | [2] 0.932 | [3] 0.999 | [4] 1.01 | [5] 0.941 | [6] 1.13 | [7] 0.961 | [8] 0.987 | [9] 1.04 | [10] 0.993 | [11] 0.99 | [12] 0.982 | [13] 1.04 | [14] 1.02 | [15] 0.826 | [16] 0.97 | [17] 0.949

C[N+](C)(C)CCCl
inactive: Community 7 0.749 | Community 8 0.988 | Community 9 1.01 | [1] 1.09 | [2] 0.996 | [3] 0.977 | [4] 0.994 | [5] 0.993 | [6] 1.05 | [7] 0.97 | [8] 0.959 | [9] 1.07 | [10] 1.03 | [11] 1.01 | [12] 1.04 | [13] 1.02 | [14] 1.07 | [15] 0.998 | [16] 0.962 | [17] 1.02

COC(=O)NC(=S)Nc1ccccc1NC(=S)NC(=O)OC
inactive: Community 7 1.03 | Community 8 0.993 | Community 9 1.05 | [1] 1.08 | [2] 0.993 | [3] 0.952 | [4] 1 | [5] 1.01 | [6] 0.947 | [7] 0.934 | [8] 0.975 | [9] 1.04 | [10] 0.969 | [11] 0.99 | [12] 0.95 | [13] 1.06 | [14] 1.14 | [15] 0.959 | [16] 0.987 | [17] 1.01

CC(COc1ccc(Oc2ccccc2)cc1)Oc1ccccn1 (stereo not given)
inactive: Community 7 1.05 | Community 8 1.06 | Community 9 1.04 | [1] 0.975 | [2] 1.02 | [3] 1.07 | [4] 1.05 | [5] 1.09 | [6] 1.11 | [7] 1.05 | [8] 1.03 | [9] 1.02 | [10] 1 | [11] 1.01 | [12] 1.05 | [13] 1.01 | [14] 1.08 | [15] 0.97 | [16] 0.987 | [17] 1.14

CCCN(CCOc1c(Cl)cc(Cl)cc1Cl)C(=O)n1ccnc1
inactive: Community 7 0.969 | Community 8 1.02 | Community 9 0.998 | [2] 0.935 | [3] 0.75 | [4] 0.953 | [5] 1.05 | [8] 0.93 | [9] 1.07 | [10] 0.984 | [11] 1.02 | [12] 0.964 | [13] 0.997 | [14] 1.03 | [15] 0.949 | [16] 0.985 | [17] 0.993
active: [1] 0.335 | [6] 0.236 | [7] 0.59

CC(C1CC1)C(O)(Cn1cncn1)c1ccc(Cl)cc1 (stereo not given)
active: [9] 0.624
inactive: Community 7 1.02 | Community 8 1.04 | Community 9 0.989 | [1] 0.999 | [2] 0.955 | [3] 1.03 | [4] 0.987 | [5] 0.985 | [6] 0.982 | [7] 0.959 | [8] 0.901 | [10] 0.955 | [11] 0.971 | [12] 0.991 | [13] 0.986 | [14] 1.03 | [15] 0.947 | [16] 1 | [17] 1.13

Cc1cc(C2CC2)nc(Nc2ccccc2)n1
active: [7] 0.619
inactive: Community 7 0.89 | Community 8 1.05 | Community 9 0.939 | [1] 0.951 | [2] 0.86 | [3] 1.1 | [4] 1.05 | [5] 0.946 | [6] 1.04 | [8] 1.03 | [9] 1.11 | [10] 1 | [11] 1.03 | [12] 0.976 | [13] 0.991 | [14] 0.966 | [15] 1.06 | [16] 0.969 | [17] 0.951

CCOC(=O)CC(SP(=S)(OC)OC)C(=O)OCC (stereo not given)
inactive: Community 7 1.04 | Community 8 0.99 | Community 9 1.14 | [1] 1.02 | [2] 1.02 | [3] 1.02 | [4] 1 | [5] 1.06 | [6] 1.1 | [7] 1.02 | [8] 1.01 | [9] 1.03 | [10] 1.05 | [11] 1.05 | [12] 1.04 | [13] 0.994 | [14] 1.09 | [15] 0.984 | [16] 1.01 | [17] 1.15

CCCC(Cn1cncn1)c1ccc(Cl)cc1Cl (stereo not given)
inactive: Community 7 0.902 | Community 8 1.09 | Community 9 1.12 | [1] 1.07 | [2] 0.966 | [3] 0.877 | [4] 0.99 | [5] 1.09 | [6] 1.05 | [7] 1.06 | [8] 0.988 | [9] 1.01 | [10] 0.994 | [11] 1.02 | [12] 1.07 | [13] 1.01 | [14] 0.993 | [15] 1.04 | [16] 0.994 | [17] 1.03

CCCCc1c(C)nc(NCC)nc1OS(=O)(=O)N(C)C
inactive: Community 7 1.04 | Community 8 1.05 | Community 9 0.969 | [1] 0.978 | [2] 0.904 | [3] 1.06 | [4] 1.02 | [5] 0.963 | [6] 1.09 | [7] 0.906 | [8] 1.04 | [9] 1.06 | [10] 0.978 | [11] 1.02 | [12] 0.97 | [13] 0.981 | [14] 1 | [15] 1.05 | [16] 0.96 | [17] 0.969
